According to PubChem BioAssay (NCATS):
“And” between values parts separate entries of the source, which are not always exact repeats. Identical values can stand only once. Records with an inconclusive call do not appear. A number with no mark means an inactive call. The source made the active and inactive calls. Calls follow the shape of the dose curve; as a rule, active = well fitted curve in the direction sought with a large enough effect; inconclusive = small, poorly fitted or top-dose-only effect, or another doubt; inactive = no such curve, though single readings can be large; an effect the other way counts as inactive or inconclusive.

How the values were obtained:
[1] = biological target: Cellular tumor antigen p53 (Homo sapiens) (UniProt P04637); assay: Primary qHTS for small molecule compounds that upregulate eGFP-tagged delta133p53alpha (in N-terminal) cells. (AID 2060322); details: NCI-H358 eGFP-delta133p53alpha fluorescence, 24 h; activation: active compounds read high; also: nearly all actives have a fitted effect of over 75% in size; also: potency is read from the fitted curve at half-maximal effect;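 as to activation: series mostly up to about 56 µM; 0% = DMSO vehicle and 100% = reference activator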
Cellular tumor antigen p53 (Homo sapiens), sequence (P04637 whole entry, looked up): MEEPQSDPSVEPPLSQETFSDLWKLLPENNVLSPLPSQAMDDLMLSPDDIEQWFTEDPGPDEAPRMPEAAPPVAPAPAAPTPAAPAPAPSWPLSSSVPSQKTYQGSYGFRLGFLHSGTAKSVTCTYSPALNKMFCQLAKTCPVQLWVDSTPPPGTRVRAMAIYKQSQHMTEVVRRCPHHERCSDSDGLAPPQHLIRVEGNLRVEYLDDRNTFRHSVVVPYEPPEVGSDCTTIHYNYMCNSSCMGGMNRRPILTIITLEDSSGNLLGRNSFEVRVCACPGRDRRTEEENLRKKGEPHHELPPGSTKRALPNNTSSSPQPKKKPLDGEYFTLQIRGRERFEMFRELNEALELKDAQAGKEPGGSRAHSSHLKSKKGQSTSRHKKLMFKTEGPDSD
Summary of the method: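 NCI-H358 cells pre-induced 24 h with 10 ng/ml doxycycline to express N-terminal eGFP-delta133p53alpha, then dosed 24 h at 37C without doxycycline; fixed, Hoechst-stained, GFP intensity by laser scanning cytometry, normalized to DMSO (0%) and 57.5 uM 5-azacytidine (100%).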

[2] = biological target: Aldehyde dehydrogenase, mitochondrial (Homo sapiens) (UniProt P05091); assay: qHTS for Inhibitors of the Aldehyde Dehydrogenase Family (ALDH2) Primary screen (AID 2061308);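 also: plate controls were vehicle for no effect and reference inhibitor for full effect; nearly all actives have a fitted effect of over 55% in size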
[3] = biological target: Retinaldehyde dehydrogenase 3 (Homo sapiens) (UniProt P47895); assay: qHTS for Inhibitors of the Aldehyde Dehydrogenase Family (ALDH1A3) Primary screen (AID 2061315);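 also: plate controls were DMSO vehicle for no effect and reference inhibitor for full effect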
[4] = BET inhibitor-based combinations targeting novel dependencies in MECOM-rearranged (r) AML: SET-2 cell line (AID 2202231); details: SET-2 AML cells viability, CellTiter-Glo luminescence, 48 h; viability: active compounds read low, concentration not given here; also: nearly all actives have a fitted effect of over 35% in size; also: potency is read from the fitted curve at half-maximal effect;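 as to viability: plate controls were DMSO treated cells for no effect and wells without cells for full effect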
Summary of the method: (§1)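 Luminescent ATP readout (CellTiter-Glo) after 48 hr drug exposure gives viability. Curves span 11 concentrations and are normalized to DMSO and empty wells. Activity is reported as area under the curve and its Z-transform within each cell line.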

[5] = BET inhibitor-based combinations targeting novel dependencies in MECOM-rearranged (r) AML: OCI-AML3 cell line (AID 2202232); details: Potency: OCI-AML3 viability; also: nearly all actives have a fitted effect of over 35% in size; also: potency is read from the fitted curve at half-maximal effect
Summary of the method: as §1

[6] = BET inhibitor-based combinations targeting novel dependencies in MECOM-rearranged (r) AML: MV-4-11 cell line (AID 2202233); also: nearly all actives have a fitted effect of over 45% in size; also: potency is read from the fitted curve at half-maximal effect
Summary of the method: (§2)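 Luminescent ATP readout (CellTiter-Glo, 15 min at room temperature) after 48 hr drug exposure gave viability. Dose-response curves, normalized to DMSO and empty-well controls, were summarized as area under the curve and its mean-centred Z-score.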

[7] = BET inhibitor-based combinations targeting novel dependencies in MECOM-rearranged (r) AML: HNT-34 cell line (AID 2202234); also: nearly all actives have a fitted effect of over 35% in size; also: potency is read from the fitted curve at half-maximal effect
Summary of the method: as §2

[8] = BET inhibitor-based combinations targeting novel dependencies in MECOM-rearranged (r) AML: UCSD-AML1 cell line (AID 2202235); also: nearly all actives have a fitted effect of over 40% in size; also: potency is read from the fitted curve at half-maximal effect
Summary of the method: as §2

[9] = BET inhibitor-based combinations targeting novel dependencies in MECOM-rearranged (r) AML: AML-191 cell line (AID 2202236; also: nearly all actives have a fitted effect of over 35% in size; also: potency is read from the fitted curve at half-maximal effect)
Summary of the method: as §1

[10] = BET inhibitor-based combinations targeting novel dependencies in MECOM-rearranged (r) AML: AML-194 cell line (AID 2202237; also: nearly all actives have a fitted effect of over 40% in size; also: potency is read from the fitted curve at half-maximal effect)
Summary of the method: as §1

| SMILES | activation [1] | Potency [2] | Potency [3] | viability [4] [%] | Potency [5] | Potency [6] | Potency [7] | Potency [8] | Potency [9] | Potency [10] | activity change, negative = inhibition [2] | activity change, negative = inhibition [3] | Potency [4] | Potency [1] |
| --- | --- | --- | --- | --- | --- | --- | --- | --- | --- | --- | --- | --- | --- | --- |
| COCCCc1sc(-c2ccccc2)nc1C(=O)Nc1ccccc1-c1nc2cc(CN3CCCC3)cnc2s1 | -4.33% | inactive | inactive | 121 | 9.1 µM (active) | – | – | – | – | – | – | – | – | – |
| Cc1cnc(-c2cc(N3CCN(C(=O)CCS(C)(=O)=O)CC3)ncc2Cl)c(C)c1 | 20.4% and -10.5% | inactive | inactive | 112 | inactive | inactive | inactive | inactive | inactive | inactive | – | – | – | – |
| O=C(NCc1cccc(O)c1)Nc1nc(-c2ccncc2)cs1 | 6.25% | inactive | inactive | 92.2 | 14.8 µM (active) | 9.34 µM (active) | – | – | – | – | – | – | – | – |
| COc1c(OCCCN2CCOCC2)ccc2c3n(c(=NC(=O)c4cnc(N)nc4)nc12)CCN3 | 8.4% and -29.5% | – | – | – | 0.034 µM (active) | 0.0855 µM (active) | 0.959 µM (active) | 0.0428 µM (active) | – | – | -4.59% [at 11.2 µM] | 13.9% [at 11.2 µM] | 1.08 µM (active) | – |
| CC(C)(C)c1nc(-c2cccc(NS(=O)(=O)c3c(F)cccc3F)c2F)c(-c2ccnc(N)n2)s1 | – | inactive | inactive | 98 | – | – | – | – | – | – | – | – | – | 26.9 µM (active) |
| C=CC(=O)Nc1cccc(Sc2nc(Nc3ccc(N4CCN(C)CC4)cc3)ncc2Cl)c1 | – | inactive | inactive | – | 13.2 µM (active) | 2.95 µM (active) | 6.61 µM (active) | 9.34 µM (active) | 10.5 µM (active) | – | – | – | 11.8 µM (active) | 12 µM (active) |
| CO[C@@H]1COCC[C@@H]1N[C@@H]1CC[C@@](C(=O)N2CCc3ncc(C(F)(F)F)cc3C2)(C(C)C)C1 | -7.67% and -27.6% | inactive | inactive | 122 | inactive | inactive | inactive | inactive | inactive | inactive | – | – | – | – |
| CCNC(=O)C#Cc1ccc2c(C(=Nc3ccc(CN(C)C)cc3)c3ccccc3)c(O)[nH]c2c1 | – | inactive | inactive | – | 0.144 µM (active) | 0.0645 µM (active) | 0.091 µM (active) | 0.574 µM (active) | 0.204 µM (active) | 0.162 µM (active) | – | – | 12.9 µM (active) | 13.1 µM (active) |
| c1ccc(-c2ccc(CNc3nc(-c4ccccn4)nnc3-c3ccccc3)cc2)cc1 | -11.7% | inactive | inactive | – | 1.32 µM (active) | 1.18 µM (active) | 1.32 µM (active) | 1.05 µM (active) | 0.934 µM (active) | 1.05 µM (active) | – | – | 2.35 µM (active) | – |
| C[C@@H](Oc1cc(-c2cnn(C3CCNCC3)c2)cnc1N)c1c(Cl)ccc(F)c1Cl | -17.6% | inactive | inactive | – | 5.9 µM (active) | 2.35 µM (active) | 1.18 µM (active) | 1.66 µM (active) | 1.18 µM (active) | 1.48 µM (active) | – | – | 10.5 µM (active) | – |
| c1cc(-c2cnn3cc(-c4ccc(N5CCNCC5)cc4)cnc23)c2cccnc2c1 | – | inactive | inactive | – | 16.6 µM (active) | 3.32 µM (active) | 11.8 µM (active) | 8.33 µM (active) | 4.68 µM (active) | 2.95 µM (active) | – | – | 5.25 µM (active) | 15.1 µM (active) |
| CC(=O)Nc1nc(C)c(-c2ccc(Cl)c(S(=O)(=O)NCCO)c2)s1 | 12.7% and -14.3% | inactive | inactive | – | 8.33 µM (active) | 3.72 µM (active) | 5.25 µM (active) | 3.72 µM (active) | 5.25 µM (active) | 4.17 µM (active) | – | – | 14.8 µM (active) | – |
| CNC(=O)c1nn(C)c2c1C(C)(C)Cc1cnc(Nc3ccc(N4CCN(C)CC4)cc3)nc1-2 | – | inactive | inactive | – | 5.25 µM (active) | 0.132 µM (active) | 0.263 µM (active) | 0.934 µM (active) | 1.18 µM (active) | 1.32 µM (active) | – | – | 0.833 µM (active) | 38.5 µM (active) and 9.53 µM (active) |
| CS(=O)(=O)c1ccc(Oc2cc(F)cc(C#N)c2)c2c1[C@H](O)C(F)(F)C2 | -20.7% | inactive | inactive | 103 | inactive | inactive | inactive | inactive | inactive | inactive | – | – | – | – |
| CC(C)c1cc(C(C)C)c(CC(=O)NS(=O)(=O)Oc2c(C(C)C)cccc2C(C)C)c(C(C)C)c1 | 11.6% and 19% | inactive | inactive | 106 | 10.5 µM (active) | 5.25 µM (active) | 7.42 µM (active) | inactive | 8.33 µM (active) | inactive | – | – | – | – |
| COc1cc2ncnc(Nc3ccc(F)c(Cl)c3)c2cc1NC(=O)/C=C/CN1CCCCC1 | – | inactive | inactive | – | 5.9 µM (active) | 2.95 µM (active) | 3.72 µM (active) | 8.33 µM (active) | 7.42 µM (active) | 8.33 µM (active) | – | – | 8.33 µM (active) | 9.53 µM (active) |
